Experimental data: the supplement of paper PMC9694430
Counter-ions that a name gives are not always drawn.

Assays:
Experiment in all cases: thermal shift delta Tm vs DMSO control; higher = stronger stabilization (binding)
Conditions in all cases: 12.5 µM; protein concentration 2 µM
[1] = test system: LOC_OS02G45750-cb003
Method in brief: (§1)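 Rice kinase domain constructs, made in E. coli and purified, were placed in 96-well plates at 2 μM in 19.5 μl of 100 mM potassium phosphate pH 7.5, 150 mM NaCl, 10% glycerol and 5 × SYPRO Orange, with compound in DMSO. A temperature ramp from 25°C to 95°C at 0.05°C/s was used for differential scanning fluorimetry. The melting temperature shift is a triplicate mean compared with DMSO-only protein, derived from Boltzmann fits.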

[2] = test system: LOC_OS02G54510-cb004
Method in brief: as §1

[3] = test system: LOC_OS03G04050-cb001
Method in brief: as §1

[4] = test system: LOC_OS03G12390-cb001
Method in brief: as §1

[5] = test system: LOC_OS03G27990-cb004
Method in brief: as §1

[6] = test system: LOC_OS03G50450-cb001
Method in brief: as §1

[7] = test system: LOC_OS03G50810-cb003
Method in brief: as §1

[8] = test system: LOC_OS04G35114-cb001
Method in brief: as §1

[9] = test system: T1, LOC_OS04G38480-cb003
T1 sequence (whole entry): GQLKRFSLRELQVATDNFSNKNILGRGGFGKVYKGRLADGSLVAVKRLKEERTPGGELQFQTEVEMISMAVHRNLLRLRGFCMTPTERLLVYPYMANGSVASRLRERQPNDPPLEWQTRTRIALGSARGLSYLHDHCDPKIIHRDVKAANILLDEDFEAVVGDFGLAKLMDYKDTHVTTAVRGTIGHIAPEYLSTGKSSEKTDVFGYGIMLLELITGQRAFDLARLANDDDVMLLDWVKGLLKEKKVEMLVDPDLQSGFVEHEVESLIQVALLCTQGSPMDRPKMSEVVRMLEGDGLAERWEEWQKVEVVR
Method in brief: as §1

[10] = test system: T2, LOC_OS04G41100-cb001
T2 sequence (whole entry): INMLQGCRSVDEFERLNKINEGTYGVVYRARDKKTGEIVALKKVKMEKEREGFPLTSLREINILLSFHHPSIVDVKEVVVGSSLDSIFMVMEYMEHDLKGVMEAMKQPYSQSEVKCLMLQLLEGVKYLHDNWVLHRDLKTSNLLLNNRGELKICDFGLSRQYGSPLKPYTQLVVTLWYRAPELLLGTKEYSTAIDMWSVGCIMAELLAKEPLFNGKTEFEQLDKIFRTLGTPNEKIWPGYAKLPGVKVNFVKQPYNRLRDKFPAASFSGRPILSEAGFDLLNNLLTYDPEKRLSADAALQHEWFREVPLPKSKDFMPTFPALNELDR
Method in brief: as §1

[11] = test system: LOC_OS04G57630-cb004
Method in brief: as §1

[12] = test system: LOC_OS05G07850-cb002
Method in brief: as §1

[13] = test system: LOC_OS05G16824-cb004
Method in brief: as §1

[14] = test system: LOC_OS05G28520-cb001
Method in brief: as §1

[15] = test system: LOC_OS05G30820-cb001
Method in brief: as §1

[16] = test system: LOC_OS05G43570-cb004
Method in brief: as §1

[17] = test system: LOC_OS06G16330-cb003
Method in brief: as §1

[18] = test system: T3, LOC_OS06G22820-cb001
T3 sequence (whole entry): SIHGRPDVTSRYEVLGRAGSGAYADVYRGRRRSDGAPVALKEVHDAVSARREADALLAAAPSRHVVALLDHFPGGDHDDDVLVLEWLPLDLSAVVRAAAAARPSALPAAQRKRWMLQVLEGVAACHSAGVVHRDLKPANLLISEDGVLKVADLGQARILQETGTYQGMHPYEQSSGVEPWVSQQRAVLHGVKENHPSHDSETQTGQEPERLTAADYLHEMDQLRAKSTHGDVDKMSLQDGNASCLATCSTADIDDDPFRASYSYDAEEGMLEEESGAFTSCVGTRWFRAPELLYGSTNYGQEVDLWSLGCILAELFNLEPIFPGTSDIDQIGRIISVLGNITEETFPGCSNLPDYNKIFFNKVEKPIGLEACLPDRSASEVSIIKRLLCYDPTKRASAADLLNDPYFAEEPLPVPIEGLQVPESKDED
Method in brief: as §1

[19] = test system: LOC_OS07G06570-cb004
Method in brief: as §1

[20] = test system: LOC_OS07G07230-cb001
Method in brief: as §1
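Also: purified Escherichia coli-expressed rice kinase domain construct.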

LOC_OS06G16330-cb003, sequence (as listed by the source): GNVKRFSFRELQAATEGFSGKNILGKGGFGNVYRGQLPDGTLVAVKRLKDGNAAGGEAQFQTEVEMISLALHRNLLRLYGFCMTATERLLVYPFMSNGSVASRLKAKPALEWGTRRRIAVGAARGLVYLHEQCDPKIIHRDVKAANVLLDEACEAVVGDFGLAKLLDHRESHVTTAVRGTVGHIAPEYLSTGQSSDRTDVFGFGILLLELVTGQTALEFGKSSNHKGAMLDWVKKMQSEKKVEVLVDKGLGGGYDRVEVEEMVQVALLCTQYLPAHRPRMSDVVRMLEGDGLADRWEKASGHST

| Structure (SMILES) | thermal shift delta Tm [1] | thermal shift delta Tm [2] | thermal shift delta Tm [3] | thermal shift delta Tm [4] | thermal shift delta Tm [5] | thermal shift delta Tm [6] | thermal shift delta Tm [7] | thermal shift delta Tm [8] | thermal shift delta Tm [9] | thermal shift delta Tm [10] | thermal shift delta Tm [11] | thermal shift delta Tm [12] | thermal shift delta Tm [13] | thermal shift delta Tm [14] | thermal shift delta Tm [15] | thermal shift delta Tm [16] | thermal shift delta Tm [17] | thermal shift delta Tm [18] | thermal shift delta Tm [19] | thermal shift delta Tm [20] |
| --- | --- | --- | --- | --- | --- | --- | --- | --- | --- | --- | --- | --- | --- | --- | --- | --- | --- | --- | --- | --- |
| CC(C)(C)c1nc(-c2ccc(NC(=O)Nc3cccc(C(F)(F)F)c3)c3ccccc23)c2c(N)nccn12 [kira6] | 2.31 °C | 9.87 °C | 0.01 °C | 2.25 °C | 7.11 °C | 0.7 °C | 4.91 °C | 3.47 °C | 1.58 °C | -0.01 °C | 1.93 °C | 6.62 °C | 9.24 °C | 0.74 °C | 0.66 °C | 3.12 °C | 4.28 °C | 0.73 °C | 0.73 °C | 0.14 °C |
| COc1cc2c(c(OC)c1OC)-c1c(cc3c(c1OC)OCO3)CC(C)C(C)C2 (stereo not given) [Schisandrin B (Sch B)] | -0.1 °C | -0.01 °C | 0.81 °C | 0.12 °C | 0.05 °C | 0.76 °C | 0.12 °C | 0.63 °C | 0.75 °C | 0.48 °C | 0.17 °C | 1.23 °C | -1 °C | 0.63 °C | 0.52 °C | 0.14 °C | -0.39 °C | 0.43 °C | 1.21 °C | -0.17 °C |
| COc1cc(Nc2ncc3c(n2)-c2ccc(Cl)cc2C(c2c(F)cccc2OC)=NC3)ccc1C(=O)O [Alisertib (MLN8237)] | 2.28 °C | 4.54 °C | 0.09 °C | 0.11 °C | -0.26 °C | -0.33 °C | 1.53 °C | 2.39 °C | 0.2 °C | 0.09 °C | -0.1 °C | 10.3 °C | 5.74 °C | 0.02 °C | 0.19 °C | 0.06 °C | 2.21 °C | 0.35 °C | 0.77 °C | 0.11 °C |
| Clc1ccc(C2(c3ccc(-c4cn[nH]c4)cc3)CCNCC2)cc1 | -0.2 °C | 0.04 °C | 0.31 °C | 0.47 °C | 0.05 °C | 0.32 °C | 0.32 °C | 0.57 °C | 0.33 °C | 0.38 °C | 0.35 °C | 1.23 °C | -0.22 °C | 0.22 °C | 0.51 °C | 1.87 °C | 0.19 °C | 0.61 °C | 1.01 °C | 0.03 °C |
| CC(C)Oc1ccc(-c2nn([C@@H](C)c3oc4ccc(F)cc4c(=O)c3-c3cccc(F)c3)c3ncnc(N)c23)cc1F | -0.54 °C | 0.17 °C | 0.23 °C | -0.28 °C | 0.5 °C | -0.25 °C | 0.13 °C | 1.09 °C | 1.36 °C | 0.19 °C | 0.05 °C | -1 °C | -4.89 °C | 0.51 °C | 0.43 °C | 0.51 °C | 0.01 °C | 0.62 °C | 1.08 °C | -0.07 °C |
| CCOc1cc(C(=O)N2CCC(N3CCN(C)CC3)CC2)ccc1Nc1ncc2c(n1)N(C1CCCC1)c1ccccc1C(=O)N2C | 0.51 °C | -0.24 °C | 0 °C | -0.16 °C | 0.03 °C | 0.49 °C | 0.18 °C | 0.47 °C | 1.8 °C | 0.13 °C | -0.22 °C | 1.11 °C | 0.71 °C | 0.22 °C | 0.32 °C | 0.17 °C | 0.04 °C | 0.34 °C | 0.95 °C | -0.25 °C |
| CC#CC(=O)N1CC[C@@H](n2c(=O)n(-c3ccc(Oc4ccccc4)cc3)c3c(N)ncnc32)C1 [ONO-4059 (GS-4059) hydrochloride] | 0.78 °C | 0.65 °C | 0.51 °C | -0.67 °C | 0.44 °C | 0.4 °C | 0.3 °C | 0.12 °C | 0.62 °C | 0.03 °C | 0.32 °C | -0.32 °C | -5.29 °C | 0.56 °C | 0.41 °C | 0.2 °C | -0.41 °C | 0.35 °C | 0.52 °C | 0.73 °C |
| OC1CCC(Nc2ncc3nc(Nc4c(F)cc(F)cc4F)n([C@H]4CCOC4)c3n2)CC1 (stereo not given in full) [Tanzisertib(CC-930)] | 0.96 °C | 0.18 °C | 0.57 °C | 0.23 °C | 0.5 °C | 0.44 °C | 0.62 °C | 0.93 °C | 1.65 °C | 0.44 °C | -0.03 °C | 0.72 °C | 2.14 °C | 0.46 °C | 0.23 °C | 0.42 °C | -0.07 °C | 0.59 °C | 1.81 °C | 0.44 °C |
| CN1CCN(c2cccc(Nc3nc4c(-c5ccc(S(C)(=O)=O)cc5)cccn4n3)c2)CC1 | 2.02 °C | 0.36 °C | 0.44 °C | 0.47 °C | 1.72 °C | 2.95 °C | 1.65 °C | 2.23 °C | 1.42 °C | 0.46 °C | 0.63 °C | 5.82 °C | 6.48 °C | 0.11 °C | 0.63 °C | 0.2 °C | 4.09 °C | 0.43 °C | 0.46 °C | -0.02 °C |
| CC#CC(=O)N1CCC[C@H]1c1nc(-c2ccc(C(=O)Nc3ccccn3)cc2)c2c(N)nccn12 [Acalabrutinib (ACP-196)] | 1.09 °C | 0.55 °C | 0.39 °C | -0.37 °C | 0.24 °C | 0.4 °C | 0.38 °C | 0.89 °C | 1.22 °C | 0.5 °C | 0.54 °C | 1.21 °C | -2.72 °C | 0.31 °C | 0.59 °C | 0.02 °C | 0.81 °C | 0.52 °C | 1.01 °C | 0.32 °C |
| O=C1c2ccc(Nc3ccc(F)cc3F)cc2CCc2ccc(OC[C@H](O)CO)cc21 [Skepinone-L] | 0.45 °C | -0.21 °C | -0.01 °C | -0.61 °C | 0.11 °C | 0.06 °C | -0.16 °C | 1.82 °C | 1.25 °C | 0.53 °C | -0.62 °C | 1.02 °C | -0.73 °C | 0.27 °C | 0.6 °C | 0.4 °C | -0.23 °C | 0.53 °C | 0.41 °C | -0.05 °C |
| CC(C)(O)CNc1ncc(-c2ccnc(Nc3ccncc3)n2)c(CC2CC2)n1 [VPS34 inhibitor 1 (Compound 19, PIK-III analogue)] | 2.27 °C | 0.29 °C | 0.5 °C | 0.77 °C | 0.32 °C | 0.37 °C | 0.9 °C | 1.51 °C | 1.97 °C | 0.43 °C | 0.13 °C | 6.5 °C | 2.61 °C | 0.38 °C | 0.25 °C | 0.5 °C | 3.99 °C | 0.4 °C | 1.83 °C | 0.44 °C |
